Data on 29 compounds can be found in PubChem BioAssay (Tox21).

Structures are written as SMILES. Values without a mark were called inactive. Results filed as inconclusive are left out. The source made the active and inactive calls. Unless noted, the call rests on the fitted dose curve; in most records, active means well fitted curve in the direction sought with a large enough effect in the repeat runs; inconclusive means weak or mixed curves; inactive means no such curve, though single readings can be large; an effect the other way counts as inactive or inconclusive.

In assay [1] the target is Thyrotropin receptor (Homo sapiens) (UniProt P16473). The experiment in a line: qHTS assay to identify small molecule antagonists of the thyroid stimulating hormone receptor (TSHR) signaling pathway (AID 1259385; calls by dose curve; further: nearly all actives have a fitted effect of over 20% in size; further: potency means the concentration at half of the fitted maximal effect). The method, boiled down: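 TSHR-HEK293 cells were plated and held 18 h at 37C/5% CO2, then given compound plus Ro20-1724 and stimulated with TSH at 1.5 ng/mL final. After 30 min at room temperature, cAMP was detected with cAMP-d2/anti-cAMP-cryptate (1 h) by fluorescence.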
In general terms: In qHTS, concentration-response curves come from the screen itself.

Assay [2] in a line: qHTS assay to identify small molecule agonists of the estrogen receptor alpha (ER-alpha) signaling pathway in the presence of an antagonist - cell viability counter screen (AID 1259386).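 Further: cells exposed to compounds for 22 h at 37 °C before the viability read; nearly all actives have a fitted effect of over 30% in size.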 Further: potency means the concentration at half of the fitted maximal effect. On activity change, negative = cytotoxicity: series mostly up to about 92 µM. Put shortly: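 Using estrogen-depleted VM7Luc4E2 cells, the 15-concentration compound series was applied together with 10.0nM ICI-182,780 and incubated 22hr at 37C/5% CO2. Cell viability was then scored by CellTiter-Fluor.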

In assay [3] the target is Progesterone receptor (Homo sapiens) (UniProt P06401). The experiment in a line: qHTS assay to identify small molecule agonists of the progesterone receptor (PR) signaling pathway (AID 1346784; calls by dose curve; further: nearly all actives have a fitted effect of over 30% in size; further: potency means the concentration at half of the fitted maximal effect). Put shortly: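 Agonist mode, quantitative HTS format in a HEK 293T line expressing a UAS-controlled beta-lactamase reporter; 16 hr compound exposure at 37C in 2% charcoal-stripped FBS, then LiveBLAzer B/G FRET fluorescence.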

For assay [4] the target is unchanged. The experiment in a line: qHTS assay to identify small molecule antagonists of the progesterone receptor (PR) signaling pathway (AID 1346795; active means well fitted inhibition curve with a large enough effect in the signal ratio in the repeat runs, not every such curve was filed as active; the % refers to the signal ratio; further: potency means the concentration at half of the fitted maximal effect). Put shortly:
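HEK293T PR-UAS-bla reporter cells in charcoal-stripped serum (2%) received compound after a 6 hr settling period, followed by R5020 agonist at 1 nM final; 16 hr incubation preceded the FRET substrate step and fluorescence measurement.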

The nature of assay [5]: qHTS assay to identify small molecule antagonists of the progesterone receptor (PR) signaling pathway - cell viability counter screen (AID 1346798). Further: nearly all actives have a fitted effect of over 50% in size. Further: potency means the concentration at half of the fitted maximal effect. On activity change, negative = cytotoxicity: series mostly up to about 92 µM. Put shortly: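 Same-well multiplex: after 16 hr at 37C with compound and R5020 stimulation, HEK293T cells carrying a UAS-bla reporter received LiveBLAzer substrate (2 hr RT), then CellTiter-Glo (30 min RT) for luminescent viability.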

A short description of assay [6]: qHTS assay to identify small molecule agonists of the progesterone receptor (PR) signaling pathway - cell viability counter screen (AID 1346799; calls by dose curve; further: nearly all actives have a fitted effect of over 45% in size; further: potency means the concentration at half of the fitted maximal effect). Put shortly: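 Counter screen for cytotoxicity: compound-treated PR-UAS-bla HEK293T cells (16 hr, 37C, 5% CO2) were assayed with CellTiter-Glo, luminescence measured after 30 min at room temperature.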
The nature of assay [7]: qHTS assay to identify small molecule antagonists of the TGF-beta/Smad signaling pathway - cell viability counter screen (AID 1346824). Further: nearly all actives have a fitted effect of over 50% in size. The method, boiled down:
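SBE-bla HEK 293T cells were plated overnight at 37 C, then given compounds in DMSO plus TGF-beta1 (added as 0.25 ng/mL solution) for 5 hr. After the bla read, CellTiter-Glo was added to the same wells and luminescence read after 30 min at room temperature.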

The nature of assay [8]: qHTS assay to identify small molecule agonists of the TGF-beta/Smad signaling pathway - cell viability counter screen (AID 1346829). Further: top concentration of the series differs between compounds; nearly all actives have a fitted effect of over 45% in size. Put shortly:
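Same-well cytotoxicity: CellTiter-Glo added after the 2 hr room-temperature beta-lactamase substrate step, luminescence measured 30 min later; cells had 5 hr of compound at 37 C.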

For assay [9], the target named is Thyrotropin-releasing hormone receptor (Homo sapiens) (UniProt P34981). The experiment in a line: qHTS assay to identify small molecule antagonists of the thyrotropin-releasing hormone receptor (TRHR) signaling pathway (AID 1346877; active means well fitted inhibition curve with a large enough effect in the repeat runs, not every such curve was filed as active; further: series mostly up to about 51 µM). Put shortly:
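Calcium signal in dye-loaded TRHR/HEK293 cells; compounds added 5 min before TRH (1 nM final); fluorescence monitored 3 min at 1 s steps.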

The nature of assay [10]: qHTS assay to identify small molecule agonists of the TGF-beta/Smad signaling pathway (AID 1346859; active means well fitted activation curve with a large enough effect in the signal ratio in the repeat runs, not every such curve was filed as active; the % refers to the signal ratio; further: series mostly up to about 77 µM). The method, boiled down: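 Smad-responsive beta-lactamase reporter cells (HEK 293T) received compounds from DMSO stocks after overnight attachment, were incubated 5 hr, then treated 2 hr with FRET substrate before dual-emission fluorescence measurement (405 nm excitation).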
On the % scale 0 is the no-effect control and ±100 the full control effect.

Chain of Thyrotropin-releasing hormone receptor (Homo sapiens) (P34981 whole entry, looked up): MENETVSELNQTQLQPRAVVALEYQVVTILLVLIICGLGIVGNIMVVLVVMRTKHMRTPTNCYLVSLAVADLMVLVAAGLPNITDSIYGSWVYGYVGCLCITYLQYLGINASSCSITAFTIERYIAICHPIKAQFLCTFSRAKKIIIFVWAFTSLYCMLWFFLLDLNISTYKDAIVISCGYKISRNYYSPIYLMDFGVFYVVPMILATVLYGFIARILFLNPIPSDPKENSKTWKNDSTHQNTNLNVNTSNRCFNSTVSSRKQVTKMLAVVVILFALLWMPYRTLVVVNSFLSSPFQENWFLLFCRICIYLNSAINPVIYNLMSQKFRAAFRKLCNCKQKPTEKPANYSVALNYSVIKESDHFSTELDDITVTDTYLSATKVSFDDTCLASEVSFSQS
Chain of Thyrotropin receptor (Homo sapiens) (P16473 whole entry, looked up): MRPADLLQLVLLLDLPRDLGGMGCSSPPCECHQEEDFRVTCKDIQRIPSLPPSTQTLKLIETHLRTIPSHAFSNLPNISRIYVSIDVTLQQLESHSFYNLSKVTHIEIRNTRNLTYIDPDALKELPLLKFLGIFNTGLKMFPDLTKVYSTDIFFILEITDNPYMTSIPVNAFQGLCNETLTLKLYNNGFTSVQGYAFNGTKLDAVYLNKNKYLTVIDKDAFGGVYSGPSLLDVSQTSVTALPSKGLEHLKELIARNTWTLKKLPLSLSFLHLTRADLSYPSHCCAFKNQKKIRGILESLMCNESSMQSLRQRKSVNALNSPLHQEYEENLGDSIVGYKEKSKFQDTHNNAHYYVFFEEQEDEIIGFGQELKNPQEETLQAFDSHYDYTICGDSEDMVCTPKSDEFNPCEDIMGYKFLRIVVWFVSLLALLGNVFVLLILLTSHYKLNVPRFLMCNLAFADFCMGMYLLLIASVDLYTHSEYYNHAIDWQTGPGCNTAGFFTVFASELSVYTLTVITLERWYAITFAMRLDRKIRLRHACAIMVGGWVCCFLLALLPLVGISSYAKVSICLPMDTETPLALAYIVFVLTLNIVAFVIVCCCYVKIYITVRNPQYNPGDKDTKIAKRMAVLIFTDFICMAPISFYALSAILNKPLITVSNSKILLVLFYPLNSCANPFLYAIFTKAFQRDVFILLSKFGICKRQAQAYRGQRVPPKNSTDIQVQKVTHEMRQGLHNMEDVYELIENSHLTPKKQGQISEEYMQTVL
Chain of Progesterone receptor (Homo sapiens) (P06401 whole entry, looked up): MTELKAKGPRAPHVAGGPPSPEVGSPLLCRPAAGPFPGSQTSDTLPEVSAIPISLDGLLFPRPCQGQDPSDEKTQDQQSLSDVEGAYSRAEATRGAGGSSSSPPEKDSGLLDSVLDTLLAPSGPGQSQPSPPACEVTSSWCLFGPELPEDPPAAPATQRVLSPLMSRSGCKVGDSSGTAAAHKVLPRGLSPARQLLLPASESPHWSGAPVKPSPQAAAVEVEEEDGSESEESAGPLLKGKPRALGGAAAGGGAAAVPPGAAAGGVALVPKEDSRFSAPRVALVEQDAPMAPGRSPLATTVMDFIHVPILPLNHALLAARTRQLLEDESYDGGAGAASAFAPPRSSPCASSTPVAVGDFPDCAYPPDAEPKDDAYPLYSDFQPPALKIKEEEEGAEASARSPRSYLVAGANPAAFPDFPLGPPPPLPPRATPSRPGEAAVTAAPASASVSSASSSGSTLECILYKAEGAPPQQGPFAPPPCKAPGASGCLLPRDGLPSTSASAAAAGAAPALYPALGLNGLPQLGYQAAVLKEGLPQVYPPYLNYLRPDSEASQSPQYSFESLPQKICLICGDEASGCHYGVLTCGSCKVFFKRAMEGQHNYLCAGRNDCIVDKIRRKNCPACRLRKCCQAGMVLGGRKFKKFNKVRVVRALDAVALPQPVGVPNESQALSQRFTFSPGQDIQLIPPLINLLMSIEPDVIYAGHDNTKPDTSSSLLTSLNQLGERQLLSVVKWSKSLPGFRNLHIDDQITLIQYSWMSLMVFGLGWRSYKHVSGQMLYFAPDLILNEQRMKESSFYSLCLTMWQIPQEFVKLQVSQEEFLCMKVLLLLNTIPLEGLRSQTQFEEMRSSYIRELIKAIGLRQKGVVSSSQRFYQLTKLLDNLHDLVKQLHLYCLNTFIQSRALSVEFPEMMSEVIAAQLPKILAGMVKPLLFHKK

As to `CN1C(=O)CC(C)(c2ccccc2)C1=O` (centres undefined), the Potency entry in [1], in assay [2], in assay [3], in assay [4], in assay [5] and in [6] was “inactive” each time. For the same compound, the call in [7], in assay [8] and in [9] was inactive.

Regarding `COc1cc2[nH]c(=O)[nH]c(=O)c2cc1OC`, the Potency entry in assay [1], in assay [2], in [3], in assay [4], in assay [5] and in assay [6] was “inactive” throughout. Further, the compound was classed as inactive in assay [7], in assay [8] and in assay [9].

For `CC1CC(O)CC(C)(C)C1` (centres undefined), the Potency result in assay [1], in assay [2], in assay [3] and in assay [4] was “inactive” in each case. Further, the compound was classed as inactive in assay [7], in assay [8] and in [9].

For the compound `Fc1c(F)c(F)c(Br)c(F)c1F`, the Potency result in [1], in assay [2], in assay [3], in assay [4] and in assay [6] was “inactive” in each case. For the same compound, the outcome in assay [7], in assay [8] and in assay [10] was inactive.

Take `CC(CCc1ccc2c(c1)OCO2)NN` (centres undefined): the Potency entry in [1], in assay [2], in assay [3], in assay [4], in assay [5] and in assay [6] was “inactive” throughout. Moreover, the compound was classed as inactive in assay [7], in assay [8] and in assay [9].

As to `C[Si]1(C)O[Si](C)(C)O[Si](C)(C)O1`, the Potency result in assay [1], in assay [2], in [3], in assay [4], in assay [5] and in assay [6] was “inactive” throughout. Further, the outcome in assay [8], in assay [10] and in [9] was inactive.

Turning to `N#C/C(=C1\SCC(c2ccccc2Cl)S1)n1ccnc1` (centres undefined), the Potency entry in assay [1], in assay [2] and in [3] was “inactive” throughout. For the same compound, the Potency in assay [4] is 23.7 µM (active). Besides, the call in assay [8], in assay [10] and in assay [9] was inactive.

For `CNCCCC1c2ccccc2C=Cc2ccccc21`, the Potency in [1] is 26.6 µM (active); in [5], 21.1 µM (active); in assay [6], 10.6 µM (active). Moreover, the Potency entry in [2] and in assay [3] was “inactive” throughout. For the same compound, the outcome in [7], in [8], in [10] and in [9] was inactive.

As for `CC(C)c1nnc2ccc(-c3ocnc3-c3cc(F)ccc3F)cn12`, the Potency result in assay [1], in assay [2] and in assay [3] was “inactive” each time. In addition, the call in assay [7], in [8] and in assay [9] was inactive.

`CCCOC(=O)c1ccc(C(=O)OCCC)nc1`: the Potency result in assay [1], in [2], in assay [5] and in assay [6] was “inactive” each time. Also, the compound was classed as inactive in [7] and in assay [8].

For `CCCC(=O)O[C@]1(C(=O)COC(=O)CC)CC[C@H]2[C@@H]3CCC4=CC(=O)CC[C@]4(C)[C@H]3[C@@H](O)C[C@@]21C`, in assay [1], the activity change, negative = inhibition is -1.62% [at 19 µM]. In addition, the activity change, negative = cytotoxicity was 2.18% [at 19 µM] in assay [2], -3.5% [at 18.9 µM] in assay [5], 17.2% [at 19 µM] in assay [6] and -0.518% [at 15.8 µM] in assay [8]. Besides, the figures for the activation in assay [3] and in assay [10] were 3.7% [at 19 µM] and 5.59% [at 15.8 µM], respectively. Besides, in [7], the viability change, negative = cytotoxic is -0.584% [at 15.8 µM]. The activity, negative = inhibition in assay [9] is -1.85% [at 10.5 µM].

As for `C[C@]12CCC(=O)C=C1C=C[C@@H]1[C@@H]2CC[C@@]2(C)[C@H]1CC[C@@]21CCC(=O)O1`, the Potency entry in [1] and in assay [2] was “inactive” in each case. In addition, the Potency in assay [3] is 1.68 µM (active). Besides, the outcome in [7], in assay [8] and in assay [9] was inactive.

For the compound `CCCCC/C(=C\c1ccccc1)CO`, the Potency result in [1], in assay [2], in [3], in assay [5] and in assay [6] was “inactive” in each case. Moreover, the call in [7], in [8] and in [10] was inactive.

`NC(=O)Nc1ccc(Cl)c(Cl)c1`: the Potency entry in assay [1], in assay [2], in [3], in [5] and in [6] was “inactive” each time. Also, the result in assay [7], in assay [8], in [10] and in [9] was inactive.

For the compound `CCCCCC=CCC=CCCCCCCCC(=O)OCC`, the Potency result in assay [1], in assay [2], in assay [4], in [5] and in [6] was “inactive” throughout. Also, the compound was classed as inactive in assay [8], in assay [10] and in assay [9].

In the case of `CC1(C)O[C@@H]2C[C@H]3[C@@H]4CCC5=CC(=O)C=C[C@]5(C)[C@H]4[C@@H](O)C[C@]3(C)[C@]2(C(=O)CO)O1`, the Potency entry in assay [1], in assay [2] and in assay [5] was “inactive” in each case. Further, in [3], the Potency was 0.133 µM (active). Moreover, the compound was called inactive in assay [7], in assay [8] and in assay [9].

As for `CC1=CC(O)CC(C)(C)C1` (centres undefined), the Potency result in assay [1], in assay [2], in assay [3], in [5] and in [6] was “inactive” each time. Also, the call in assay [7], in [8] and in assay [10] was inactive.

Take `CCCCCCCCCCCCCCC[C@H](O)[C@@H](N)CO`: the Potency in assay [1] was 26.6 µM (active). Moreover, the Potency entry in [2], in assay [3] and in assay [6] was “inactive” each time. Further, the result in assay [7], in [8], in assay [10] and in [9] was inactive.

As for `COC(=O)Nc1nc2ccc(C(=O)c3cccs3)cc2[nH]1`, the Potency result in assay [1], in assay [2] and in assay [3] was “inactive” throughout. Also, the call in assay [7], in assay [8] and in [10] was inactive.

Consider `Cc1ccc(/C=N/n2c(-c3ccccc3)csc2=S)cc1`, for which the Potency entry in [1], in assay [2] and in assay [3] was “inactive” each time. Besides, the call in [10] and in [9] was inactive.

Consider `CC(=O)[C@H]1CC[C@H]2[C@@H]3C=CC4=CC(=O)CC[C@@]4(C)[C@@H]3CC[C@]12C`, for which the Potency result in assay [1], in assay [2], in assay [4] and in [6] was “inactive” each time. Also, the call in [7], in assay [8], in assay [10] and in assay [9] was inactive.

As for `CC1=CC(=O)CC(C)(C)C1(O)/C=C/C(C)=C\C(=O)O` (centres undefined), the Potency entry in assay [1], in assay [2], in assay [3], in [5] and in [6] was “inactive” in each case. Also, the compound was classed as inactive in [7], in assay [8], in [10] and in [9].

Take `COC(OC)(C(=O)c1ccccc1)c1ccccc1`: the Potency result in assay [1], in [2], in assay [3], in assay [5] and in [6] was “inactive” throughout. The outcome in assay [7], in assay [8] and in [10] was inactive.

Turning to `CC1(C)C2=CCCC(C)(C)[C@]23CC[C@H]1C3`, the Potency result in [1], in assay [2] and in [4] was “inactive” in each case. Moreover, the compound was called inactive in [7], in assay [8], in assay [10] and in assay [9].

As to `O=C(O)C(Cc1cc(I)c(O)c(I)c1)c1ccccc1` (centres undefined), the Potency entry in assay [1], in assay [2], in [3] and in [6] was “inactive” in each case. Also, the compound was called inactive in assay [7], in assay [8] and in assay [10].

With `CCOC(=O)N1CCC(n2c(=O)[nH]c3cc(Cl)ccc32)CC1`, the Potency result in assay [1] and in [3] was “inactive” throughout. Moreover, in assay [2], the Potency was 23.7 µM (active). Further, the compound was classed as inactive in assay [7], in assay [8] and in [9].

For `CCC(=O)Oc1ccc(/C(CC)=C(\CC)c2ccc(OC(=O)CC)cc2)cc1`, the Potency entry in [1] and in assay [2] was “inactive” each time. For the same compound, in assay [4], the Potency is 12.2 µM (active). Besides, the outcome in assay [8] and in assay [10] was inactive.

`OCCSc1ccccc1`: the Potency result in assay [1], in [2] and in assay [3] was “inactive” throughout. Besides, the call in assay [7], in assay [8] and in assay [10] was inactive.

In the case of `NC(=O)N(O)[C@@H]1COc2cc(OCc3ccccc3)ccc21`, the Potency result in assay [1] and in assay [2] was “inactive” each time. In addition, the Potency in [4] was 13.7 µM (active). Moreover, the call in assay [7] and in assay [8] was inactive.
